# esBAF inh: blocks esBAF chromatin remodeling in mouse ES cells; Bmi1-luciferase knock-in reporter, 24 h; 100% = twice the neutral-well signal; reporter increase, % at 12.5 µM; 350,000 tested, 2% active; in the data active means activation above about 40%; inconclusive means no clear call, values can overlap the other calls;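 further: a rise in the Bmi1 reporter signal indicates esBAF inhibition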
# dFosB act-1: enhances mouse delta FosB homodimer DNA binding; 340,000 tested, 0.99% active; AID 493131; P13346; purified delta FosB, TAMRA-CDK5 oligo fluorescence polarization; percent of positive-control signal above neutral wells; activation, % at 25 µM;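 active means mean activation above about 17%, with every replicate also reaching it, limit read from the data, passing the limit was not always enough; inconclusive means only one of the two conditions met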
# DYRK1A inh: Dyrk1A (rat) kinase inhibition. Q63470. inhibition, % at 12.5 µM. 310,000 tested, 0.43% active. ADP-Glo luminescence, NFATc1 peptide; in the data active means inhibition above about 50%
# SMARCA2 act: increases SMARCA2 function in MMTV reporter cells | MG213 cells, MMTV-luciferase reporter, dexamethasone, overnight | activation, % at 9.1 µM | 370,000 tested, 1% active; in the data active means activation above about 7.8%
# CDK5 inh: blocks human CDK5/p35 kinase activity. Recombinant CDK5/p35, ADP-Glo luminescence, 60 min. AID 488839. inhibition, % at 10 µM. 330,000 tested, 0.01% active. Q00535+Q15078;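 active means highest replicate inhibition of at least 50% and at least 75% of replicates reaching 50%; inconclusive means only one of the two criteria met; inactive means both criteria failed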
# Target sequence (Q00535 whole entry, looked up): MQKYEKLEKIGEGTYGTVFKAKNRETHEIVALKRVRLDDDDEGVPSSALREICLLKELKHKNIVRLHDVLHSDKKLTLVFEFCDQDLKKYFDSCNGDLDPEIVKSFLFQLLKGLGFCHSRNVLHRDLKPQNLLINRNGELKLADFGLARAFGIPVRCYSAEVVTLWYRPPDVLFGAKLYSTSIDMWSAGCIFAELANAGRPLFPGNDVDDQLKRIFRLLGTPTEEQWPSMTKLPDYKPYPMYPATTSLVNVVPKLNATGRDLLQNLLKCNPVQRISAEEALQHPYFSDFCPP
# Target sequence (Q15078 whole entry, looked up): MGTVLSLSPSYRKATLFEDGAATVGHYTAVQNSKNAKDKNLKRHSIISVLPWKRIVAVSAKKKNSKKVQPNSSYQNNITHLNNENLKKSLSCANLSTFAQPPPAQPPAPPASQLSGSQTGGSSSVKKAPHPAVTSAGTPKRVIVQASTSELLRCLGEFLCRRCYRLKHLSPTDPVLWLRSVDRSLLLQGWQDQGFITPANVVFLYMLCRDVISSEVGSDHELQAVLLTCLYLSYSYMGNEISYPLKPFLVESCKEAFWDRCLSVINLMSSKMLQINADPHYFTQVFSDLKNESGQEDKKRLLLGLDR
# Rtt109 Vps75: C. albicans Rtt109 histone acetyltransferase inhibition. Q5AAJ8. purified Rtt109/Vps75, ThioGlo CoA-SH fluorescence, 4 h. inhibition, % at 34.9 µM. 330,000 tested, 0.16% active. AID 540336;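 active means inhibition of at least 50% in every replicate; inconclusive means best replicate reaches 50% inhibition but some replicates fall short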
# dFosB act-2: activators of mouse delta FosB homodimer DNA binding | purified delta FosB, TAMRA-CDK5 oligo fluorescence polarization; normalised: neutral wells 0, positive control 100 | activation, % at 24.9 µM | AID 588690 | 2,400 tested, under 10 active | shares compounds with dFosB act-1;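 active means highest replicate activation at or above 34% and every replicate reaching that threshold; inconclusive means meets only one of the two criteria; inactive means meets neither criterion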;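 further: higher polarization means more probe DNA bound by delta FosB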
# Hits are given with their value; 0 = inactive; ? = inconclusive; - = no result shown. Compounds with a hit are over-represented: about 3.2% of the library has one in this group of screens.
SMILES,esBAF inh,dFosB act-1,DYRK1A inh,SMARCA2 act,CDK5 inh,Rtt109 Vps75,dFosB act-2
CCC(=O)NC[C@H]1[C@H](c2ccc(-c3cccc(F)c3)cc2)[C@@H](CO)N1C(=O)CC,0,-,-,-,-,-,-
Cc1c(-c2nc(N)nc(Nc3ccccc3)n2)oc2ccccc12,-,52.4,0,0,0,0,0
CC(=O)c1nn(-c2cccc(Br)c2)cc1C(=O)c1ccccc1,0,0,0,0,0,0,-
C[C@@H]1CN([C@H](C)CO)C(=O)Cc2cc(NS(=O)(=O)c3ccc(Cl)cc3)ccc2O[C@H]1CN(C)C(=O)Nc1cccc2ccccc12,0,-,-,-,-,-,-
Cn1cc(Cl)c(C(=O)Nc2nc3ccc(Cl)cc3s2)n1,112.0,23.5,0,0,0,-,0
O=C(N/N=C/c1ccncc1)c1cccc(S(=O)(=O)Nc2ccc(Cl)cc2)c1,-,45,0,0,0,0,0
Cc1cccc(NC(=O)NNC(=O)c2cc(-c3ccccc3Cl)nc3ccccc23)c1,0,20,0,-,0,0,0
CNC(=O)C[C@H]1CC[C@@H]2[C@H](COc3ccc(NC(=O)Nc4ccccc4OC)cc3C(=O)N2C)O1,0,-,-,-,-,-,-
CC(C)C(=O)Nc1nc(-c2ccc3c(c2)CCN3C(=O)C2CC2)cs1,0,0,0,0,0,0,-
CC(=O)Nc1ccc(S(=O)(=O)NCCS(=O)(=O)N2CCN(c3ccccc3F)CC2)cc1,0,21.6,0,0,0,0,0
C[C@@H]1CCCCO[C@@H](CN(C)Cc2ccc(C(=O)O)cc2)[C@H](C)CN([C@H](C)CO)C(=O)c2cc(NS(=O)(=O)c3ccc(Cl)cc3)ccc2O1,0,-,-,-,-,-,-
COC(=O)c1c(NC(=O)Cn2cc([N+](=O)[O-])cn2)sc2c1CCC2,0,27.3,0,0,0,0,0
COc1ccc(NC(=O)Nc2ccccc2F)cc1Cl,?,22.1,0,0,0,0,0
CC(=O)c1sc(NC(=O)c2ccc(C)c(C)c2)nc1C,-,23.5,0,0,0,0,0
Cc1nn(Cc2ccc(Cl)cc2Cl)c(C)c1NC(=O)Cn1nc([N+](=O)[O-])c(Cl)c1C,-,44,0,0,0,0,0
C[C@H](CO)N1C[C@H](C)[C@H](CN(C)C(=O)NC2CCCC2)Oc2ncc(-c3ccccc3F)cc2C1=O,0,-,-,-,-,-,-
O=C(N[C@@H]1C=C[C@@H](CC(=O)N2CCCCC2)O[C@@H]1CO)c1ccccn1,0,-,-,-,-,-,-
Nc1nc(SCC(=O)Nc2ccc(C(F)(F)F)cc2)[nH]c(=O)c1NC(=O)c1ccc(F)c(F)c1,0,49.9,0,0,0,0,0
CC(C)c1ccc(NC(=O)[C@H](NC(=O)[C@@H]2Cc3ccccc3CN2)c2ccccc2)cc1,-,56.5,0,0,0,0,0
Nc1c(C(=O)Nc2ccccc2Cl)nnn1-c1ccc2c(c1)OCCO2,0,43.4,0,0,0,0,0
COc1ccc(Cn2c(=O)[nH]c3cc(C(=O)NCc4ccc5c(c4)OCO5)ccc3c2=O)cc1,0,0,0,0,0,0,-
Cc1ccc(C(=O)Nc2cccc(C(F)(F)F)c2)cc1NC(=O)c1nccn1C,0,26.6,0,0,0,0,0
COc1ccc(NC(=O)C2C(c3ccc4c(c3)OCO4)=Nc3ccccc3N2C(=O)c2cccc(C(F)(F)F)c2)cc1 (centres undefined),-,-,-,0,-,-,-
O=C(Nc1ccc(Cl)cc1)c1cnc(-c2ccccc2)nc1-c1ccccc1,0,21.5,0,0,0,0,0
Cc1cc(C)cc(NC(=O)Nc2ccc3c(c2)C(=O)N(C)[C@@H]2CC[C@H](CC(=O)O)O[C@@H]2CO3)c1,0,-,-,-,-,-,-
SMILES,esBAF inh,dFosB act-1,DYRK1A inh,SMARCA2 act,CDK5 inh,Rtt109 Vps75,dFosB act-2
CCOc1ccc(CCN2C(=S)N([C@@H](CC(C)C)CN3CCCC3CN3C(=S)NC[C@@H]3Cc3ccc(O)cc3)C[C@@H]2CC(C)C)cc1 (some centres undefined),0,25.5,-,0,0,0,0
O=C(Nc1ccon1)c1sc2cc(Cl)ccc2c1Cl,47.3,40.9,0,0,0,0,0
O=C(N/N=C/c1ccncc1)c1ccc(NC(=O)c2cccc(Cl)c2)cc1,-,39.3,0,0,0,0,0
COCCOC(=O)c1[nH]c2c(c1C)C(=O)C(C(=O)OC)C(C)C2 (centres undefined),0,0,0,0,0,0,-
CCc1ccc2nc(N(CCCN(C)C)C(=O)c3ccc(S(=O)(=O)N4CCCc5ccccc54)cc3)sc2c1,0,23,0,0,0,0,0
Cc1ccc2c(c1)C1NC(=S)NC(C)(O2)C1C(=O)Nc1ccc(Cl)cc1 (centres undefined),0,39.5,0,0,0,0,0
Clc1ccc(SCc2cn3cccnc3n2)cc1,?,0,0,0,0,0,-
CCN(CC)C(=O)c1cccc(-c2csc(C(O)c3ccco3)n2)c1 (centres undefined),0,-,-,0,-,-,-
CCOC(=O)C(=O)c1c(-c2ccccc2)nc2ccccn12,-,0,0,0,0,0,-
COc1cc(-n2c(=O)c3ccccc3n(Cc3cccc(C)c3)c2=O)cc(OC)c1OC,0,53,0,0,0,0,0
CO/N=C/C(C#N)=C/c1cc(C(=O)c2ccc(F)cc2)cn1C,-,50.2,0,0,0,0,0
CO[C@H]1CN(C)C(=O)c2ccc(NC(=O)Nc3ccccc3F)cc2OC[C@H](C)N(C(C)=O)C[C@@H]1C,0,-,-,-,-,-,-
C[C@@H]1CCCCO[C@H](CN(C)S(=O)(=O)c2ccc(F)cc2)[C@H](C)CN([C@H](C)CO)C(=O)c2cc(NC(=O)Nc3ccc(F)cc3)ccc2O1,0,-,-,-,-,-,-
COCC(=O)Nc1ccc2c(c1)C(=O)N(C)C[C@H](OC)[C@@H](C)CN(C(=O)c1cnccn1)[C@@H](C)CO2,0,-,-,-,-,-,-
Cc1nn(Cc2ccc(Cl)cc2)c(C)c1NC(=O)Cn1nc([N+](=O)[O-])c(Cl)c1C,0,20,0,0,0,0,0
COc1ccc(OCC(=O)Nc2nc3ccc(NC(C)=O)cc3s2)cc1,-,22.9,0,0,0,0,0
CC(=O)Nc1ccc(Nc2cc(C)c3ccccc3n2)cc1,0,0,-,0,0,0,-
COc1ccc(OC)c(NC(=O)Cn2cc(C#N)c3cc(Br)ccc32)c1,0,26,0,0,0,0,0
O=C(C[C@H]1C=C[C@H](NC(=O)c2ccc(F)cc2)[C@@H](CO)O1)NCc1ccncn1,0,-,-,-,-,-,-
COc1ccccc1NC(=O)N[C@H]1CC[C@@H](CCNS(=O)(=O)c2ccccc2)O[C@@H]1CO,0,-,-,-,-,-,-
CC(=O)Nc1ccc(-c2ccccc2)s1,0,0,0,0,0,0,-
O=C(CSc1nc(-c2cccs2)cc(C(F)(F)F)n1)NCc1ccccc1,0,21.5,0,0,0,0,0

# Source: PubChem (several laboratories)
